# Test results from publication PMC5540273 (PLoS ONE, 2017).
# Read-outs that look alike come from different tables or passages of the source.
# What was measured:
# FYN = details: concentration: 1 μM, replicates: in singlicate; n = 1
# GAK = details: concentration: 1 μM, replicates: in singlicate; n = 1
# GCN2(Kin.Dom.2,S808G) = test system: T1, GCN2(Kin.Dom.2,S808G); details: concentration: 1 μM, replicates: in singlicate; n = 1
# T1 construct: gene EIF2AK4
# GRK1 = details: concentration: 1 μM, replicates: in singlicate; n = 1
# GRK2 = test system: T2, GRK2; details: concentration: 1 μM, replicates: in singlicate; n = 1
# T2 construct: gene ADRBK1
# GRK3 = test system: T3, GRK3; details: concentration: 1 μM, replicates: in singlicate; n = 1
# T3 construct: gene ADRBK2
# GRK4 = details: concentration: 1 μM, replicates: in singlicate; n = 1
# GRK7 = details: concentration: 1 μM, replicates: in singlicate; n = 1
# GSK3A = details: concentration: 1 μM, replicates: in singlicate; n = 1
# GSK3B = details: n = 1
# HASPIN = test system: T4, HASPIN; details: concentration: 1 μM, replicates: in singlicate; n = 1
# T4 construct: gene GSG2
# HCK = details: concentration: 1 μM, replicates: in singlicate; n = 1
# HIPK1 = details: concentration: 1 μM, replicates: in singlicate; n = 1
# HIPK2 = details: concentration: 1 μM, replicates: in singlicate; n = 1
# HIPK3 = details: concentration: 1 μM, replicates: in singlicate; n = 1
# HIPK4 = details: concentration: 1 μM, replicates: in singlicate; n = 1
# HPK1 = details: concentration: 1 μM, replicates: in singlicate; n = 1
# HUNK = details: concentration: 1 μM, replicates: in singlicate; n = 1
# ICK = details: concentration: 1 μM, replicates: in singlicate; n = 1
# IGF1R = details: concentration: 1 μM, replicates: in singlicate; n = 1
# [1] = concentration: 1 μM, replicates: in singlicate
# 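Note: KINOMEscan kinase panel screen.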
smiles,measurement,setting,value
N#CC1(c2cccc(C(=O)Nc3cccc(Oc4ccc5nc(NC(=O)C6CC6)sc5n4)c3)c2)CC1,%Inh,FYN,92%
same,%Inh,GAK,0%
same,%Inh,"GCN2(Kin.Dom.2,S808G)",0%
same,%Inh,GRK1,12%
same,%Inh,GRK2,0%
same,%Inh,GRK3,0%
same,%Inh,GRK4,0%
same,%Inh,GRK7,0%
same,%Inh,GSK3A,24%
same,%Inh,GSK3B; [1],0%
same,%Inh,HASPIN,38%
same,%Inh,HCK,98.3%
same,%Inh,HIPK1,6%
same,%Inh,HIPK2,0%
same,%Inh,HIPK3,0%
same,%Inh,HIPK4,78%
same,%Inh,HPK1,40%
same,%Inh,HUNK,32%
same,%Inh,ICK,0%
same,%Inh,IGF1R,0%
O=C(Nc1n[nH]c2nc(-c3cccc(O)c3)ccc12)C1CC1 [SB-711805],%Inh,FYN,0%
same,%Inh,GAK,23%
same,%Inh,"GCN2(Kin.Dom.2,S808G)",12%
same,%Inh,GRK1,24%
same,%Inh,GRK2,0%
same,%Inh,GRK3,0%
same,%Inh,GRK4,24%
same,%Inh,GRK7,3%
same,%Inh,GSK3A,98.8%
same,%Inh,GSK3B; 1 µM,96.3%
same,%Inh,HASPIN,45%
same,%Inh,HCK,15%
same,%Inh,HIPK1,57%
same,%Inh,HIPK2,27%
same,%Inh,HIPK3,31%
same,%Inh,HIPK4,7%
same,%Inh,HPK1,0%
same,%Inh,HUNK,0%
same,%Inh,ICK,53%
same,%Inh,IGF1R,0%
Cc1ccccc1CC(=O)N1CCc2cc(-c3cn(C)c4ncnc(N)c34)ccc21 [GSK2603346],%Inh,FYN,32%
same,%Inh,GAK,32%
same,%Inh,"GCN2(Kin.Dom.2,S808G)",65%
same,%Inh,GRK1,9%
same,%Inh,GRK2,3%
same,%Inh,GRK3,0%
same,%Inh,GRK4,0%
same,%Inh,GRK7,0%
same,%Inh,GSK3A,1%
same,%Inh,GSK3B; [1],2%
same,%Inh,HASPIN,0%
same,%Inh,HCK,13%
same,%Inh,HIPK1,0%
same,%Inh,HIPK2,0%
same,%Inh,HIPK3,1%
same,%Inh,HIPK4,0%
same,%Inh,HPK1,74%
same,%Inh,HUNK,0%
same,%Inh,ICK,0%
same,%Inh,IGF1R,0%
CCn1cnc2c(NCc3ccccc3)ncnc21 [SKF-96418],%Inh,FYN,0%
same,%Inh,GAK,0%
same,%Inh,"GCN2(Kin.Dom.2,S808G)",0%
same,%Inh,GRK1,39%
same,%Inh,GRK2,0%
same,%Inh,GRK3,0%
same,%Inh,GRK4,6%
same,%Inh,GRK7,0%
same,%Inh,GSK3A,0%
same,%Inh,GSK3B; [1],35%
same,%Inh,HASPIN,10%
same,%Inh,HCK,9%
same,%Inh,HIPK1,27%
same,%Inh,HIPK2,9%
same,%Inh,HIPK3,33%
same,%Inh,HIPK4,33%
same,%Inh,HPK1,0%
same,%Inh,HUNK,48%
same,%Inh,ICK,0%
same,%Inh,IGF1R,0%
CNc1nccc(-c2ccc3c(N)n[nH]c3c2)n1 [GSK2206003],%Inh,FYN,17%
same,%Inh,GAK,69%
same,%Inh,"GCN2(Kin.Dom.2,S808G)",0%
same,%Inh,GRK1,0%
same,%Inh,GRK2,15%
same,%Inh,GRK3,23%
same,%Inh,GRK4,46%
same,%Inh,GRK7,14%
same,%Inh,GSK3A,14%
same,%Inh,GSK3B; [1],0%
same,%Inh,HASPIN,93%
same,%Inh,HCK,0%
same,%Inh,HIPK1,34%
same,%Inh,HIPK2,0%
same,%Inh,HIPK3,37%
same,%Inh,HIPK4,42%
same,%Inh,HPK1,55%
same,%Inh,HUNK,0%
same,%Inh,ICK,0%
same,%Inh,IGF1R,22%
O=C(O)C(F)(F)F.O=c1[nH]ccc2nc(N[C@@H]3CCNC3)nc(Nc3cc(Cl)cc(Cl)c3)c12 [GSK2188764],%Inh,FYN,52%
same,%Inh,GAK,74%
same,%Inh,"GCN2(Kin.Dom.2,S808G)",69%
same,%Inh,GRK1,92%
same,%Inh,GRK2,47%
same,%Inh,GRK3,32%
same,%Inh,GRK4,86%
same,%Inh,GRK7,70%
same,%Inh,GSK3A,49%
same,%Inh,GSK3B; [1],19%
same,%Inh,HASPIN,86%
same,%Inh,HCK,0%
same,%Inh,HIPK1,27%
same,%Inh,HIPK2,6%
same,%Inh,HIPK3,54%
same,%Inh,HIPK4,0%
same,%Inh,HPK1,95.7%
same,%Inh,HUNK,0%
same,%Inh,ICK,12%
same,%Inh,IGF1R,0%
Cn1cc(-c2ccc3c(c2)CCN3C(=O)Cc2cc(F)cc(C(F)(F)F)c2)c2c(N)ncnc21 [GSK2635225],%Inh,FYN,41%
same,%Inh,GAK,21%
same,%Inh,"GCN2(Kin.Dom.2,S808G)",2%
same,%Inh,GRK1,0%
same,%Inh,GRK2,0%
same,%Inh,GRK3,0%
same,%Inh,GRK4,3%
same,%Inh,GRK7,0%
same,%Inh,GSK3A,8%
same,%Inh,GSK3B; [1],2%
same,%Inh,HASPIN,9%
same,%Inh,HCK,0%
same,%Inh,HIPK1,16%
same,%Inh,HIPK2,0%
same,%Inh,HIPK3,17%
same,%Inh,HIPK4,13%
same,%Inh,HPK1,31%
same,%Inh,HUNK,9%
same,%Inh,ICK,0%
same,%Inh,IGF1R,30%
CN(c1ccc(NC(=O)Nc2cccc(Cl)c2)cc1)c1ccnc(N)n1.Cl [GW830707],%Inh,FYN,10%
same,%Inh,GAK,10%
same,%Inh,"GCN2(Kin.Dom.2,S808G)",0%
same,%Inh,GRK1,0%
same,%Inh,GRK2,0%
same,%Inh,GRK3,1%
same,%Inh,GRK4,0%
same,%Inh,GRK7,1%
same,%Inh,GSK3A,17%
same,%Inh,GSK3B; [1],1%
same,%Inh,HASPIN,32%
same,%Inh,HCK,0%
same,%Inh,HIPK1,0%
same,%Inh,HIPK2,18%
same,%Inh,HIPK3,0%
same,%Inh,HIPK4,79%
same,%Inh,HPK1,0%
same,%Inh,HUNK,51%
same,%Inh,ICK,7%
same,%Inh,IGF1R,0%
Cc1cc(-c2c(-c3ccc(F)cc3)ncn2CCCN2CCOCC2)nc(N)n1 [SB-222517],%Inh,FYN,0%
same,%Inh,GAK,5%
same,%Inh,"GCN2(Kin.Dom.2,S808G)",0%
same,%Inh,GRK1,31%
same,%Inh,GRK2,0%
same,%Inh,GRK3,4%
same,%Inh,GRK4,20%
same,%Inh,GRK7,0%
same,%Inh,GSK3A,0%
same,%Inh,GSK3B; [1],32%
same,%Inh,HASPIN,0%
same,%Inh,HCK,27%
same,%Inh,HIPK1,44%
same,%Inh,HIPK2,0%
same,%Inh,HIPK3,18%
same,%Inh,HIPK4,0%
same,%Inh,HPK1,12%
same,%Inh,HUNK,0%
same,%Inh,ICK,0%
same,%Inh,IGF1R,10%
